# KDM5B inh: Primary screen for KDM5B Histone Demethylases FDH-coupled qHTS; Potency, µM (top dose mostly 57.7 µM), usual class: inhibitors; 2.6% of 220,000 active; AID 1347165, 2019; Lysine-specific demethylase 5B (Homo sapiens), Q9UGL1; KDM5B demethylase, FDH-coupled NADH fluorescence (FDH is formaldehyde dehydrogenase); also: nearly all actives have a fitted effect of over 70% in size
#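 Here, H3K4me3 peptide (12.5 µM in substrate mix) is demethylated by KDM5BΔAP, 200 nM final, after 10 min compound exposure. Formaldehyde product is coupled through FDH (0.25 U/mL in mix) to NADH fluorescence; 30-min ΔRFU feeds dose-response curves.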
# IP6K1 inh: Primary qHTS assay for small molecule inhibitors of Inositol hexaphosphate kinase 1 (IP6K1) | Inositol hexakisphosphate kinase 1 (Homo sapiens), Q92551 | IP6K1 kinase, ADP-Glo luminescence, 2 h; hits give low values | activity change, % (series mostly up to about 58 µM) | 0.81% of 140,000 active; in the data active = activity change below about -25%
# Target sequence (Q92551 whole entry, looked up): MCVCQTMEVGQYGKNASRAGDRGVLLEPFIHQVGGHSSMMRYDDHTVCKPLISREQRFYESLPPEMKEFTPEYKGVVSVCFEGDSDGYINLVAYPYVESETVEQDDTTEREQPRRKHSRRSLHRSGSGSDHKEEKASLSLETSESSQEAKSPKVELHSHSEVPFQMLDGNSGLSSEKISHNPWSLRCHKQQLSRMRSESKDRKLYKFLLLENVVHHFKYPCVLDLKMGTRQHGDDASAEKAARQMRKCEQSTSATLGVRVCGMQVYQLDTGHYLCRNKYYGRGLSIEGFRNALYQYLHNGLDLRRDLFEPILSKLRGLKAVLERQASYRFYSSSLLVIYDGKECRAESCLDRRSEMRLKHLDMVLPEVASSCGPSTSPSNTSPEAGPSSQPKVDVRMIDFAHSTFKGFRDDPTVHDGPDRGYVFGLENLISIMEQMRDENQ
#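 ADP-Glo luminescence measures ADP made by human IP6K1 during a 2 h RT reaction with ATP/IP6 (mix at 1.3 mM/130 uM); top library doses 57.5 and 19.1 uM final.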
# IP6K1 inh cnf: Confirmatory qHTS assay for small molecule inhibitors of Inositol hexaphosphate kinase 1 (IP6K1) | shares compounds with IP6K1 inh | recombinant IP6K1 kinase, ADP-Glo luminescence, 2 h | Potency, µM (top dose mostly 49 µM), usual class: inhibitors | 13% of 1,200 active | AID 1645852, 2021; also: nearly all actives have a fitted effect of over 65% in size
# Hits are given with their value; i = inactive; ? = inconclusive; nt = no result shown. A selection: hits, their analogues and other compounds. The true share with any hit is near 2.8%. Unless noted, calls follow the shape of the dose curve; as a rule, active = well fitted inhibition curve with a large enough effect; inconclusive = small, poorly fitted or top-dose-only effect; inactive = no such curve, though single readings can be large or run the other way.
SMILES,KDM5B inh,IP6K1 inh,IP6K1 inh cnf
Cc1cc2cc(C(=O)N(C)Cc3ccc4nsnc4c3)ccc2o1,i,-32,?
COc1cc(C2CC(=O)Oc3c2c(=O)[nH]c2ccccc32)cc(OC)c1OC (stereo not drawn),?,i,nt
CCc1noc(-c2cn(C3CCN(C(=O)c4ccccc4)CC3)nn2)n1,i,i,nt
COC(=O)c1c(C)[nH]c(C(=O)C(C)OC(=O)c2ccc(F)cc2F)c1C (stereo not drawn),i,nt,nt
COc1ccc(-c2cnc3[nH]cc(CC(=O)Nc4ccncc4)c3c2)cc1,?,-39,?
CN(C)c1cc(=O)c2ccnc(-c3cccc(C(F)(F)F)c3)c2o1,i,-33,?
N#Cc1ccccc1S(=O)(=O)N[C@H]1CO[C@H]2[C@@H]1OC[C@@H]2n1nnnc1Oc1cccc(N2CCOCC2)c1,i,i,nt
Cc1ccc2nc(C3CCCN(Cc4ccc(-c5cncnc5)cc4)C3)[nH]c(=O)c2c1 (stereo not drawn),?,i,nt
Oc1cccc(-c2nc(N3CCOCC3)c3oc4ncccc4c3n2)c1,nt,nt,?
CCOC(=O)c1ccc(NC(=O)CSc2nnc(-c3ccncc3)n2-c2ccccc2)cc1,i,-27,i
O=C(O)C1=CC(=C(c2ccc(O)c(C(=O)O)c2)c2ccc(O)c(C(=O)O)c2)C=CC1=O,nt,nt,1.5µM
Cc1nc2cccnc2n1CC1CCCN(S(=O)(=O)c2ccc(CC(C)C)cc2)C1 (stereo not drawn),i,i,nt
Nc1ccc(N=Nc2ccccc2)c(N)n1,nt,-36.5,?
O=C(NCCc1ccccc1)C1CC(=O)N(c2n[nH]c3cccc(F)c23)C1 (stereo not drawn),i,i,nt
Oc1cccc(-c2cc(-c3cccnc3)c3cncn3c2)c1,?,i,nt
CCOC(=O)/C(C#N)=C/c1ccc(-c2ccccc2)o1,?,i,nt
O=C(N[C@H]1[C@H](O)[C@H](O)C[C@@H]1c1ccc(N2CCOCC2)nc1)c1ccc2c(c1)OCCO2,?,i,nt
N#C/C(=C\c1cc(Br)c(O)c(Br)c1)c1nc2ccccc2c(=O)[nH]1,?,-29,1.8µM
CNC(=O)c1ccc2nnc(-c3ccc(Cl)cc3)n2c1,nt,i,nt
NC(=O)Cc1c[nH]c2ncc(-c3cccc(OC(F)(F)F)c3)cc12,?,-27,?
Cc1ccc(/C=N\NC(=O)c2ccccn2)s1,i,nt,nt
Cc1cn(C)c(CC(=O)N2CCN(c3cccc(Cl)c3)CC2)c1C(=O)O,i,-26,i
COc1ccc(CNC(=O)c2ccc3nc(C(C)C)oc3c2)cc1OC,i,i,nt
Cc1nn(CCO)c(C)c1NC(=O)CCc1cc2n(n1)CCCNC2,?,i,nt
CS(=O)(=O)N1CCC(OC2CCN(C(=O)NCc3ccc(F)cc3)CC2)CC1,i,i,nt
SMILES,KDM5B inh,IP6K1 inh,IP6K1 inh cnf
CS(=O)(=O)N[C@@H]1[C@@H](NC(=O)c2ccc(Cn3ccnc3)o2)[C@H]2CCO[C@H]21,i,i,nt
O=C(NC(=O)c1ccc(F)cc1)Nc1ccc(-c2cc(C(F)(F)F)nn2-c2ccccc2)cc1,?,i,nt
N#CCC(C1CCCC1)n1cc(-c2ncnc3[nH]ccc23)cn1 (stereo not drawn),nt,i,i
Cc1cc(C)cc(N(CC(=O)Nc2ccc(C)cc2Cl)S(=O)(=O)c2c(C)[nH]c(=O)[nH]c2=O)c1,i,-27,i
CN1C[C@@H](NC(=O)Nc2ccccc2)C[C@H]1c1nc(-c2ccccc2)no1,35.5µM,-25.3,?
Cc1ccc2nc(C(C)NC(=O)c3cnc(-c4ccccn4)[nH]c3=O)[nH]c2c1 (stereo not drawn),?,-36,?
Cc1ccccc1-c1cc(C(=O)NCc2cnn(C)c2)c2c(c1)N(C)CCO2,32µM,-25,?
O=C(NCCc1ccc(Cl)cc1)C(=O)NCC(c1ccco1)S(=O)(=O)c1ccc(Cl)cc1 (stereo not drawn),i,i,nt
O=C(Nc1ccccc1)N1CCCC(C(=O)N2CCC(c3nc4ccncc4[nH]3)C2)C1 (stereo not drawn),nt,i,nt
O=C(NCc1ccco1)c1cc(-c2ccccc2F)cc2c1OCCN2Cc1cccnc1,28µM,-30,?
Cc1noc([C@@H]2CN(Cc3ccccc3OC(F)(F)F)C[C@H]2CO)n1,i,i,nt
O=C(Nc1ccc(Cl)cc1)c1nnc(C(=O)N2CCC(CC(=O)N3CCCC3)CC2)s1,i,nt,nt
Cc1ccc(CNC(=O)c2ccc(Sc3ccc(C)cc3)c(N)c2)cc1,i,nt,nt
O=C(COc1ncnc2c(Cl)cc(Cl)cc12)NCc1ccccc1Cl,i,nt,nt
Cn1c(=O)c(=O)n(C)c2cc(N3CCOCC3)c(NS(=O)(=O)c3ccc(Cl)cc3)cc21,?,-32,i
COc1cccc(NC(=O)N2CC(c3nnc(-c4ccncc4)o3)C3(CCOCC3)C2)c1 (stereo not drawn),i,i,nt
COC(=O)c1c(SCC(=O)Nc2cc(C)cc(C)c2)[nH]c2ccccc2c1=O,i,-47,?
O=[S+]1([O-])NC2(CCCN(Cc3ccc(C(F)(F)F)cc3)C2)COc2ccccc21 (stereo not drawn),?,i,nt
CC(C)Oc1cccc2c1c(NC(=O)C1CCCO1)nn2Cc1ccccc1 (stereo not drawn),i,i,nt
CC(C)(C)CC(=O)N1CC2CC(C1)[C@H]1CCCC(=O)N1C2 (stereo partly drawn),i,i,nt
Cc1ccc(Cl)cc1NC(=O)c1csnn1,i,-37,?
COc1cccc(-c2cc(C(=O)N3CCC4(CC3)CC(OC)CCO4)[nH]n2)c1 (stereo not drawn),i,i,nt
O=C(c1ccc(Cn2cccn2)o1)N1CCCC2(CCC(=O)N(C3CC3)C2)C1 (stereo not drawn),i,i,nt
COCCOC1CCN(C(=O)Cc2c(C)noc2C)CC1,i,i,nt
N#CC(=Cc1ccc(O)c(O)c1)C(=O)NCc1ccccc1,nt,nt,?
SMILES,KDM5B inh,IP6K1 inh,IP6K1 inh cnf
CC(C)NC(=O)NC[C@H]1O[C@@H](CO)[C@@H](O)[C@H]1N1CCN(c2ccccn2)CC1,?,i,nt
COCCn1c(=O)c2c(nc(-n3nc(C)cc3C)n2CCc2ccccc2)n(C)c1=O,i,nt,nt
O=C(O)c1cc(O)c2cccc(O)c2c1O[C@@H]1O[C@H](CO)[C@@H](O)[C@H](O)[C@H]1O,nt,-37,?
CC1=C(C(=O)Nc2ccc(F)c(F)c2)C(c2ccc(F)cc2)NC(=S)N1 (stereo not drawn),i,nt,nt
Cc1ccc(SCC(=O)NCc2ccc(CS(N)(=O)=O)cc2)cc1C,i,nt,nt
CC1=C[C@@H](CNC(=O)c2ccccc2)[C@H](C(C)C)C[C@H]1CC(=O)N1CCN(C)CC1,i,i,nt
Cc1ccc2c(c1)c1c(c(=O)n(-c3ccccc3C)c(=O)n1CC(=O)NCc1ccccc1)n2C,i,i,nt
CC(=O)Nc1ccc([C@H]2OCC(=O)N(CCN)[C@@H]2CO)cc1,i,i,nt
CC1=C[C@@H](CNC(=O)c2ccccn2)[C@H](C(C)C)C[C@H]1CC(=O)N1CCCC1,i,i,nt
FC(F)(F)c1ccnc(N2CCC(OCc3cccnc3)CC2)n1,i,i,nt
O=C(Nc1ccc(F)cc1)c1cccn2nccc12,i,i,nt
COc1ccc(C(=O)NCCc2ncc(C)n2C2CC2)cn1,i,i,nt
CC(C)c1ccc(CC(=O)N2CCCc3ncc(C(=O)Nc4cccnc4)cc32)cc1,?,i,nt
CN(CCC#N)C(=O)COc1cc(Cl)ccc1C(N)=O,i,nt,nt
CCCc1nnc(C[C@@H]2C[C@@H](C(C)C)[C@H](CNc3cccnc3)C=C2C)o1,10µM,-25,i
O=C(NC1CCCCC1)c1ccc2nnc(-c3ccoc3)n2c1,nt,i,nt
CC(C)(C)NC(=O)/C(=C/c1ccc(-c2ccc(Br)cc2)o1)NC(=O)c1ccccc1,i,nt,nt

# Screens: PubChem BioAssay, National Center for Advancing Translational Sciences (NCATS)
